Shown are actives, neighbours in structure and some others; about 4% of the full set was active somewhere.
EWS-Fli block: EWS/Fli-driven NR0B1 reporter inhibitors, primary screen, A673 cells, NR0B1 luciferase, luminescence, MLPCN library; viability-normalised; 0.67% of 350,000 active; inhibition, % at 12.6 µM;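 active means mean inhibition of at least 50% after viability correction, with every replicate also passing that limit; inconclusive means mean reaches 50% but only one of two replicates passes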;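 further: firefly luciferase signal divided by Alamar Blue viability fluorescence both relative to DMSO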
MITF TRPM1 HTS: activators of MITF-driven TRPM1 promoter reporter, primary screen, cell-based, SK-MEL-5, luciferase, single point | SK-MEL-5 TRPM1-promoter luciferase, 24 h; % of positive control, neutral wells = 0 | activation, % at 12.5 µM | 0.75% of 300,000 active;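 active means mean activation of at least 80% with every replicate also reaching 80%; inconclusive means mean reaches 80% but some replicate falls short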;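 further: 0% = neutral control wells and 100% = parthenolide positive control wells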
MITF TRPM1 inh: inhibitors of MITF-dependent TRPM1 promoter reporter, primary screen, cell-based, SK-MEL-5, single point, luciferase. SK-MEL-5 TRPM1 promoter luciferase, 24 h. inhibition, % at 12.5 µM. 0.83% of 330,000 active. AID 488899, 2010;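 active means mean inhibition across replicates of 60% or more, whatever share of single replicates reaches that level; inconclusive means some that reach 60%, reason not given; inactive means mean inhibition across replicates below 60%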
PAX8 reporter: inhibitors of PAX8-driven TPO luciferase reporter, primary screen, RMG-I cells, single concentration; SteadyGlo, 24 h; 1.2% of 360,000 active; AID 652154, 2013; inhibition, % at 12.6 µM;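 active means mean replicate inhibition at least 60% with every replicate also reaching 60%; inconclusive means only one of the two criteria is met; inactive means mean below 60% and not all replicates reaching 60%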;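 further: luciferase light reporting Pax8 driven TPO promoter activity; plate controls were median of neutral control wells for no effect and mitoxantrone controls for full effect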
esBAF inh: Bmi1 luciferase reporter increase in mESCs, primary screen, esBAF inhibitor project, mouse ES cells, Bmi1 luciferase knock-in, single point. 2% of 350,000 active. AID 602393, 2012. 24 h; 100% = twice the neutral-well signal. reporter increase, % at 12.5 µM; in the data active means activation above about 40%; inconclusive means no clear call, values can overlap the other calls;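 further: 0% = median of the plate's neutral control wells and 100% = double that signal; a rise in the Bmi1 reporter signal indicates esBAF inhibition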
Wnt act: Wnt/beta-catenin pathway activators, primary screen, cell-based, plate reader, single point | Wnt/beta-catenin reporter cell assay, activator | activation, % at 9.35 µM | 1.2% of 300,000 active | AID 743398, 2014; in the data active means activation above about 30%, passing the limit was not always enough; inconclusive means no clear call, values can overlap the other calls;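 further: 0% = neutral control wells and 100% = positive control wells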
Numbers without * were called inactive; ? = inconclusive; nt = not tested or not shown; ! = not active in a repeat.

SMILES | EWS-Fli block | MITF TRPM1 HTS | MITF TRPM1 inh | PAX8 reporter | esBAF inh | Wnt act
CCn1nc(-c2ccccc2)nc2c(=O)n(C)c(=O)nc1-2 | nt | -99 | 99* | nt | 0 | nt
CCN1CCN(CC(c2ccccc2)c2ccccc2)CC1 | 14 | nt | -3 | 20 | -3 | -2
NC(=O)c1cn(C2OC(CO)C(O)C2O)c2ncnc(N)c12 (configuration not stated) | 55*! | -82 | 84* | 96* | -25 | -21
O=c1[nH]c2ccccc2n1C1CCN(C(c2cccs2)c2nnnn2Cc2ccccc2)CC1 (configuration not stated) | 33 | nt | nt | 87* | -5 | -3
COc1cc2cc(C(=O)N3CC(COS(C)(=O)=O)c4ccc(O)cc43)[nH]c2c(OC)c1OC (configuration not stated) | nt | nt | 110* | nt | nt | nt
CCOC(=O)[C@]12Cc3ccc(C)cc3[C@H]1N(C1CCCCC1)C(=O)c1cc(OC)ccc12 | ? | nt | nt | 101* | nt | -1
C[C@H]1[C@@H](OS(=O)(=O)O)C[C@@H]2C[C@H]([C@@H](O)c3cc(=O)[nH]c(=O)[nH]3)NC3=NC[C@H]1N32 | nt | -73 | 74* | nt | -28 | nt
CN1C(=O)/C(=C\c2ccc(N3CCCCC3)o2)C(=O)NC1=S | nt | nt | -33 | -79 | 21 | 50*
COc1ccc(-[n+]2c(-c3ccccc3)cc(-c3ccc(C)cc3)cc2-c2ccccc2)cc1 | 41 | -73 | 74* | 106* | -33 | -7
O=C1NC(=O)N(CCc2ccc(F)cc2)C(=O)/C1=C\C=C\c1ccccc1 | 37 | -89 | 90* | -6 | -1 | -7
Oc1c(Br)cc(-c2ccccc2)cc1Br | 2 | -10 | 12 | 2 | 2 | 3
COC(=O)[C@@H]1[C@@H](CO)[C@@H]2Cn3c(ccc(-c4cccnc4)c3=O)[C@H]1N2S(=O)(=O)c1ccccc1F | -4 | nt | nt | -4 | -5 | nt
Cc1ccc(N)c(C(=O)c2ccc(Br)cc2)c1 | 1 | 0 | -1 | 4 | nt | 2
COc1ccc(-c2ccc([C@@H]3[C@H](CO)N4CCCCN(C(=O)Cc5ccccc5)C[C@@H]34)cc2)cc1 | nt | nt | nt | -8 | nt | nt
C=C1C(=O)O[C@@H]2C[C@@H](C)[C@@H]3C=CC(=O)[C@@]3(C)[C@@H](OC(=O)CC(=O)O[C@H]3[C@@H]4C(=C)C(=O)O[C@@H]4C[C@@H](C)[C@@H]4C=CC(=O)[C@]43C)[C@H]12 | 55* | -98 | 98* | 109* | -87 | -20
CCNC(=O)[C@H]1O[C@@H](n2cnc3c(N)ncnc32)[C@H](O)[C@@H]1O | -2 | -6 | 5 | -6 | 0 | 0
COC(=O)[C@H]1[C@H](CO)[C@H]2Cn3c(ccc(C4=CCCC4)c3=O)[C@@H]1N2C(=O)C1CCCCC1 | 1 | nt | nt | -11 | -1 | nt
Nc1ccc(CC(N)c2csc(Nc3ncccn3)n2)cc1 (configuration not stated) | -41 | nt | nt | 2 | nt | 21
CN1CCN(c2ccc([N+](=O)[O-])c3no[n+]([O-])c23)CC1 | 33 | -84 | 86* | 88* | -9 | -2
N#Cc1cn(C2OC(CO)C(O)C2O)c2ncnc(N)c12 (configuration not stated) | -7 | nt | 59 | 96* | nt | -2
CCOC(=O)c1c(N)n(CCCOC(=O)c2ccco2)c2nc3ccccc3nc12 | nt | nt | 89* | nt | 6 | -1
COc1ccc(-c2cc(-c3ccccc3)[n+](C)c(-c3ccccc3)c2)cc1 | 39 | -66 | 66* | 87* | nt | -7
CN1CCN(c2ccc(S(C)(=O)=O)cc2[N+](=O)[O-])CC1 | -1 | 12 | -8 | -8 | nt | -2
NNCc1ccccc1 | -45 | 32 | -29 | -27 | 49*! | 13
NC(=Nc1ccccc1)NN=Cc1c[nH]c2ccccc12 | 40 | -87 | 88* | 45 | nt | -16
SMILES | EWS-Fli block | MITF TRPM1 HTS | MITF TRPM1 inh | PAX8 reporter | esBAF inh | Wnt act
CN1C(=O)/C(=C/c2ccc(N3CCCCCC3)o2)C(=O)NC1=S | nt | nt | -47 | -134 | 3 | 44*
CCOC(=O)[C@]12Cc3cc(OC)ccc3[C@H]1N(C)C(=O)c1cc(OC)ccc12 | -1 | nt | nt | 3 | nt | -2
O/N=C/c1c[nH]c2ccccc12 | nt | -5 | 4 | nt | nt | nt
COc1ccccc1CCNC(=O)CCC(=O)N1CC2C[C@@H](C1)Cn1c2cccc1=O | -11 | 19 | -19 | nt | 46* | -1
CCCNC(=O)N1[C@@H]2Cn3c(ccc(-c4ccccc4OC)c3=O)[C@H]1[C@@H](C(=O)OC)[C@@H]2CO | -4 | nt | nt | -1 | 5 | nt
CCOC(=O)[C@]12Cc3cc(C)ccc3[C@H]1N(C1CCCCC1)C(=O)c1ccccc12 | 43 | nt | nt | 86* | nt | -3
COc1ccc(NC2Oc3cc4c(cc3C(c3cc(OC)c(OC)c(OC)c3)C2C)OCO4)cc1 (configuration not stated) | 54* | nt | 18 | 38 | nt | -11
COC(=O)[C@@H]1[C@@H](CO)[C@@H]2Cn3c(ccc(-c4cccc(OC)c4)c3=O)[C@H]1N2CC1CC1 | 7 | nt | nt | nt | 2 | nt
COC(=O)[C@H]1[C@H](CO)[C@H]2Cn3c(ccc(C4=CCCC4)c3=O)[C@@H]1N2Cc1ccccn1 | -1 | nt | nt | nt | -2 | nt
CC=Cc1ccc2n(c1=O)C[C@H]1[C@H](CO)[C@@H](C(=O)OC)[C@@H]2N1CC1CCOCC1 (mixture of isomers) | -1 | nt | nt | 0 | 1 | nt
CCCOC(=O)c1ccc(-[n+]2c(-c3ccccc3)cc(-c3ccccc3)cc2-c2ccccc2)cc1 | 74* | -61 | 64* | 88* | -34 | -24
O=C(O)[C@@H]1[C@@H](CO)[C@@H]2Cn3c(ccc(-c4cncnc4)c3=O)[C@H]1N2C(=O)NC1CCCC1 | 14 | nt | nt | -10 | 2 | nt
CCOC(=O)[C@]12Cc3cc(C)ccc3[C@H]1N(CCC(=O)OC)C(=O)c1ccccc12 | 21 | nt | nt | 17 | nt | -11
CNc1cc(Cl)c2nonc2c1[N+](=O)[O-] | 31 | -96 | 96* | ? | nt | 5
CC1Oc2cc3c(-c4c(O)cc(O)c5c(O)c6c(cc45)OC(C)C(C)C6=O)c(O)cc(O)c3c(O)c2C(=O)C1C (configuration not stated) | nt | -82 | 82* | nt | -59 | nt
COc1ccccc1CN1[C@H](CO)[C@H](c2ccccc2)C12CN(C(=O)Cc1ccccc1)C2 | -2 | nt | nt | 35 | nt | nt
OC[C@@H]1[C@@H]2c3ccccc3NC[C@@H]2N1Cc1cccnc1 | 6 | nt | nt | 6 | -4 | nt
O=C(NC(=C(Cl)Cl)P(=O)(c1ccccc1)c1ccccc1)c1ccccc1 | 2 | -14 | 12 | 108* | nt | -1
C/C=C/c1ccc(C2[C@@H]3CN(C(=O)c4cnccn4)C[C@H]2N3)cc1 (some centres not stated) | 15 | nt | nt | 9 | nt | nt
